# Experimental data: PubChem BioAssay AID932 (The Scripps Research Institute Molecular Screening Center, 2007)
# Hit rate of the full screen: of about 200,000 compounds, about 5,100 (2.5%) were called active. The sample as a whole holds a higher share of actives than the screen did. Values without a mark were called inactive.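 Rule for the calls: active = activation above the screen-wide mean activation plus 3 SD (cut at about 130% in these data); inactive = the rest.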
# Assay: potentiators of IFN-gamma driven STAT1 reporter – cell-based, HTS, luciferase reporter, primary screen (AID 932);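 note: raw ratio to IFN-gamma control signal so 100% means no change and 0% no light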
# Conditions: NIH 3T3 STAT1-luciferase reporter, luminescence, at 5.5 µM, hits give high values, 100% = IFN-gamma alone, no compound
row,SMILES,activation (% of control)
1,Cc1ccc2sc(NNC(=O)c3ccc4c(c3)OCCO4)nc2c1C,104%
2,N/C(=N\OC(=O)N1c2ccccc2Sc2ccccc21)c1ccc(Br)cc1,92.7%
3,COc1ccc(C(=O)CSc2nnnn2C)c(OC)c1,107%
4,c1ccc2cc3c(NCCN4CCOCC4)ccnc3cc2c1,137% (active)
5,Cc1ccc(-n2cc3ccc([N+](=O)[O-])cc3n2)cc1,123%
6,Fc1cccc(Cl)c1CSc1ccc(-c2ccco2)nn1,126%
7,COc1ccccc1-n1c(C)nc2cc(C(=O)NCc3ccc4c(c3)OCO4)ccc21,98.5%
8,CN(c1ccccc1)S(=O)(=O)c1ccc(Cl)c(C(=O)NCCc2c[nH]c3ccccc23)c1,95%
9,Cc1cccc(N=Nc2c(C)[nH]n(-c3ccccc3)c2=O)c1,112%
10,CC1CCN(S(=O)(=O)c2ccc3ncn(CC(=O)N(C)C4CCCCC4)c(=O)c3c2)CC1,100%
11,Cc1cccc(NC(=O)c2ccccc2NC(=O)C(C)(C)C)n1,95.8%
12,CSc1ccc(/C=N/NC(=O)c2cccc(Cl)c2)cc1,150% (active)
13,COc1ccc(C(C)=O)cc1CSc1nc2nc(C)cc(C)n2n1,93.7%
14,O=C(NC(=S)Nc1cccc(-c2ccc(CO)o2)c1)c1cccs1,93.4%
15,O=C(/C=C/c1ccccc1)c1ccoc1,98%
16,COc1ccc(-n2c(C)nn(CC3CC3)c2=O)cc1,97.8%
17,CC(=O)c1cc(C#N)c(N2CCCCC2)nc1C,95.1%
18,O=C(CC1C(=O)NCCN1Cc1ccc(-c2ccccc2)cc1)NCC1CCOCC1 (stereo not drawn),102%
19,O=C(CSc1nnc(-c2ccco2)n1Cc1ccccc1)NC(=O)NCc1ccco1,101%
20,Cc1nn2cc(-c3ccc(Cl)cc3)cnc2c1Br,140% (active)
21,CC(=O)c1cc(C#N)c(SCC(=O)C(C)(C)C)nc1C,140% (active)
22,Cc1ccc(NN=C2C(=O)OC(C)(C)OC2=O)c(C)c1,132% (active)
23,COC1=CCC2([N+](=O)[O-])CN(CC(=O)O)CC1([N+](=O)[O-])C2 (stereo not drawn),106%
24,COc1ccc(/C=N/NC(=O)CNC(=O)c2ccc(S(=O)(=O)N3CCCC3)cc2)c(OC)c1,99.5%
25,O=C(O)c1ccc(NC(=O)c2cccs2)cc1,98.1%
26,CC(C)(C)n1nc2c(c1NC(=O)c1cc3ccccc3o1)CSC2,97.4%

row,SMILES,activation (% of control)
1,O=C(Nc1ccc(Cl)cn1)Nc1cccs1,123%
2,CC(=NCC1CCCO1)c1c(O)[nH]c(=O)[nH]c1=O (stereo not drawn),106%
3,COc1ccc(S(=O)(=O)NCC2CCCN(C(=O)c3occc3C)C2)cc1 (stereo not drawn),96.8%
4,C/C(CCC(=O)OC[C@H]1O[C@H](C#Cc2ccccc2)C=C[C@@H]1Oc1ccc(C)cc1)=N\OC[C@@H](O)[C@H]1O[C@@H]2OC(C)(C)O[C@@H]2[C@H]1O,106%
5,Cc1ccc(SCCN2C(=O)NC(C)(C)C2=O)cc1,103%
6,Cc1cc(NC(=O)CSc2nccn2-c2ccc([N+](=O)[O-])cc2)no1,95.1%
7,Cc1ccc(S(=O)(=O)Nc2nc(C)cc(N/N=C/c3ccc(O)cc3)n2)cc1,95.6%
8,Cc1cc(C(=O)CC#N)c(C)n1-c1c(C)n(C)n(-c2ccccc2)c1=O,102%
9,CC1(C)CC(=O)C2=C(C1)Nc1cc(C(=O)c3ccccc3)ccc1NC2c1ccccn1 (stereo not drawn),104%
10,COc1ccccc1-n1c(=S)[nH]c2c(sc(=S)n2-c2ccc(C)cc2C)c1=O,97.7%
11,CC(C)NC(=O)/C(C#N)=C\c1ccc(N(C)C)c(Br)c1,100%
12,CC(=O)Nc1ccc(OCC(=O)NCc2ccc(C)cc2)cc1,95.8%
13,COc1ccc(/C=N/Nc2nc3ccccc3o2)cc1OC,153% (active)
14,COc1cccc(/C=C/C(=O)Nc2ccc3c(c2)OCCO3)c1,129% (active)
15,CC(C)OC(=O)CN1CCN(c2ccc(Cl)cc2)CC1,92.2%
16,COc1ccc(OC)c(Nc2nc(-c3ccc(O)c(O)c3)cs2)c1,102%
17,c1csc(-c2nc(-c3ccncc3)no2)c1,130% (active)
18,COc1ccc(/C=C/C(=O)Nc2ccc(C34CC5CC(CC(O)(C5)C3)C4)cc2)cc1OC,141% (active)
19,O=C(OCC#CCSc1nnc(-c2ccncc2)o1)c1sc2ccccc2c1Cl,100%
20,CCN(CC)C(=O)CSc1nc2ccccc2o1,110%
21,CCc1ccc(NC(=O)CC2C(=O)NCCN2C(=S)Nc2ccccc2)cc1 (stereo not drawn),100%
22,CC1COc2ccccc2N1C(=O)c1cccnc1Cl (stereo not drawn),98.3%
23,OCCNc1nc2ccccc2[nH]1,104%
24,COc1ccc2c(c1)CCc1c(C(=O)N3CCc4ccccc4C3)noc1-2,96.8%
25,Cc1ccc(Oc2cnn(-c3ccccc3)c(=O)c2Br)cc1,108%
26,Cc1noc(C)c1S(=O)(=O)Nc1ccc(C(=O)N2CCN(c3ccc(F)cc3)CC2)cc1,98.8%

row,SMILES,activation (% of control)
1,COc1ccc(Br)cc1C(=O)Nc1cccc(C)c1C,95.7%
2,CNC(=O)COC(=O)c1cc(-c2ccc(OC)cc2)nc2ccccc12,99.7%
3,Cc1ccc(NC(=O)c2ccc(S(=O)(=O)NCC3CCCO3)cc2)cc1C (stereo not drawn),103%
4,c1cnc(Nc2nc(-c3ccc4ccccc4c3)cs2)nc1,164% (active)
5,COc1ccccc1NC(=O)C1=C(C)NC(=O)NC1c1ccc(C)s1 (stereo not drawn),99.8%
6,Cc1ccc(C)c(-n2ccnc2SCC(N)=O)c1,102%
7,Cc1cc(C2=NNC(=Nc3ccc(S(=O)(=O)N4CCOCC4)cc3)SC2)c(C)n1CC1CCCO1 (stereo not drawn),99.8%
8,COC(=O)c1ccc(-n2cnc3ccccc32)nc1,129% (active)
9,Cc1ccc(NC(=O)C(=O)NCc2ccco2)c(C)c1,126%
10,C#CCOCCOCCOCCNc1nc(N2CCN(C(=O)[C@H](Cc3ccc(O)cc3)n3cc(C(N)CC(C)C)nn3)CC2)nc(N2CCN(C(=O)[C@H](CCC(=O)O)n3cc(C(N)[C@H](C)CC)nn3)CC2)n1 (stereo partly drawn),99.5%
11,COCCNc1nc(N)c([N+](=O)[O-])c(NCCO)n1,114%
12,CCC(C)(NC(=O)c1ccccn1)C(=O)NC1CCCCC1 (stereo not drawn),95.5%
13,O=C1CC(c2ccccc2)=NN1c1ccc([N+](=O)[O-])cc1,104%
14,Cc1c(Br)ccc(NC(=O)COc2ccccc2C(N)=O)c1C,97.9%
15,O=C(NCc1ccccn1)c1cc(Br)ccc1Cl,104%
16,O=C(Nc1ccc(NC(=O)c2cccs2)cn1)c1ccco1,142% (active)
17,CC(C)(C)c1ccc(/C=C/C(=O)NC2CCS(=O)(=O)C2)cc1 (stereo not drawn),104%
18,Cc1cccc(-n2c(C)cc(/C=N\NC(=O)c3cccs3)c2C)c1,140% (active)
19,C/C=C/c1ccc(OCCCCN2CCC(C)CC2)c(OC)c1,98.3%
20,Cc1cc(NC(=O)CSc2nnc(Nc3ccccc3F)s2)no1,102%
21,O=C(CN1CCSCC1)N/N=C/c1ccc(Cl)cc1,107%
22,CCOC(=O)/C(C#N)=C/c1ccc(N2CCN(Cc3ccccc3)CC2)cc1,107%
23,COc1ccc(-c2noc(COc3ccc(Cl)c(C)c3)n2)cc1,93.9%
24,Clc1ccc(Nc2nc(-c3cccs3)cs2)nc1,196% (active)
25,Nc1nnnn1CC(=O)N/N=C/c1ccc(-c2cccc(Cl)c2)o1,94.7%
26,CC(C)C(=O)Nc1cccc(C(=O)Nc2ccc3c(c2)OCO3)c1,120%

row,SMILES,activation (% of control)
1,O=C(OCc1ccc(Br)cc1)c1cccc(-c2nnc(-c3ccccc3)o2)c1,112%
2,CC1(C)CC(=O)C/C(=N\NC(=O)c2cccs2)C1,101%
3,CCOC(=O)C1=C(CC)OC(N)=C(C#N)C1c1ccc(F)cc1F (stereo not drawn),76.9%
4,Cc1noc(C)c1/C=N/Nc1ccc2ccccc2n1,157% (active)
5,O=C(O)/C=C\C(=O)Nc1ccc(OCc2ccccc2)cc1,120%
6,CCOc1ccc(CCN2C(=O)c3cccnc3C2=O)cc1OCC,96.9%
7,Brc1cccc(-c2nnc3n2CCC3)c1,101%
8,COc1ccc(/C=C/C(=O)Nc2ccc3c(c2)OCCO3)cc1OC,96.8%
9,COc1ccc(CCn2ccc(O)c(Cc3ccc(Cl)cc3Cl)c2=O)cc1OC,92.6%
10,CCc1ccc2c(c1)C(c1ccc([N+](=O)[O-])cc1)=NNC(c1ccccc1)=N2,95.2%
11,CCCn1nc(C(=O)N2CCCc3ccccc32)c2ccccc2c1=O,97.4%
12,Cc1ccccc1Nc1nc(N)nc(CSc2nnc3ccccn23)n1,120%
13,CCc1ccc(/C=C2\SC(N3CCOCC3)=NC2=O)cc1,103%
14,CCn1nnnc1SCC(=O)c1ccc(C)cc1C,145% (active)
15,CCN1CCN(C(=O)CCN2C(=O)c3ccccc3C2=O)CC1,96.8%
16,CN(C)CCCN1C(=O)CSC1c1ccc([N+](=O)[O-])cc1 (stereo not drawn),95%
17,C/C(=N\Nc1ncc(Cl)cc1Cl)c1cccs1,143% (active)
18,COc1ccccc1-c1cc(C(=O)NCCCn2ccnc2)no1,112%
19,Cc1nonc1C1CCCN1Cc1nc(-c2ccc(F)cc2F)oc1C (stereo not drawn),96%
20,O=C(Cc1cccc2ccccc12)NCCC1=CCCCC1,101%
21,N#C/C(=C/c1cccc([N+](=O)[O-])c1)c1nnc2n1CCCCC2,100%
22,O=C(Nc1ccccc1)c1cc2ccccc2[nH]1,137% (active)
23,N#Cc1ccccc1NC(=O)COc1c(Br)cc(Br)c2cccnc12,77.3%
24,COCCCNC(=O)Cn1cc(/C=C(\C#N)C(=O)N2CCN(c3ccccc3)CC2)c2ccccc21,96.8%
25,CCOC(=O)c1ccc(-c2ccc(C(=O)Nc3cccnc3)o2)cc1,132% (active)
